Results on 1 compound are retold here after the supplement of paper PMC6411743.

Common to all, as to test: NP40-soluble protein abundance relative to vehicle (solubility fold change) (ratio); higher = more soluble protein in presence of ATP
The target of one assay is T1, A6NG45|Q13162 (UniProt Q13162).
T1 sequence (whole entry): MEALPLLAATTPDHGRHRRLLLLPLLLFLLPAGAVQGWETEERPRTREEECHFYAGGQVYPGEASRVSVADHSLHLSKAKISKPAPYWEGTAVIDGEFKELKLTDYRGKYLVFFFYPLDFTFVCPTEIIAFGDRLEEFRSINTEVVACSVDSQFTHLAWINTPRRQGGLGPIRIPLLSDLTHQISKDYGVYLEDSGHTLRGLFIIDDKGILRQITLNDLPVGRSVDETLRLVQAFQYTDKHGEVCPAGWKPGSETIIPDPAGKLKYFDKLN
A digest of the protocol: (§1)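 Values are fold changes against the detergent-processed vehicle, based on vsn-normalised intensities. Jurkat crude lysate was treated at eight concentrations from 0.1 to 10 mM (10 min at room temperature, then 3 min at 37 °C), solubilised with 0.8% NP40 and benzonase, ultracentrifuged and analysed by TMT-labelled LC-MS/MS over three independent experiments.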

The target in the next assay is T2, E7ET89|Q86UW9|Q86UW9-2 (UniProt Q86UW9).
T2 sequence (whole entry): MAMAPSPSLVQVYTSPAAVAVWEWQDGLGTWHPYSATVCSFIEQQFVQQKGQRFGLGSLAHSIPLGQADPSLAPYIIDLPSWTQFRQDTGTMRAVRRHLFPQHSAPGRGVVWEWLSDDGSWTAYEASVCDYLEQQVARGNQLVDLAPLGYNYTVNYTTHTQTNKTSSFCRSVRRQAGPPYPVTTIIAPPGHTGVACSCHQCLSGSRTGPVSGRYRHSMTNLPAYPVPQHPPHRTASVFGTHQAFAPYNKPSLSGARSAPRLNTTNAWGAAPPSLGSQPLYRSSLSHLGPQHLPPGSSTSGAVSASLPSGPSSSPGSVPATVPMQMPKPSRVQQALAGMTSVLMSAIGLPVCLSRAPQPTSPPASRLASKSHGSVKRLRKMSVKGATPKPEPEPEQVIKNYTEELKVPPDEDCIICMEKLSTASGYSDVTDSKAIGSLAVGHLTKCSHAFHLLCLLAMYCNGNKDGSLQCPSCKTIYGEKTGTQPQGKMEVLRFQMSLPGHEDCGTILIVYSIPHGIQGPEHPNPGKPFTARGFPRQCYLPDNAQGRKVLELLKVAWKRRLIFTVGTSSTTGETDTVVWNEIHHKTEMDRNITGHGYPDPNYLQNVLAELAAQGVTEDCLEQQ
Summed up:
as §1

In another assay the target is T3, F5GY05|A0A0D9SEJ5|Q96EK7 (UniProt Q96EK7).
T3 sequence (whole entry): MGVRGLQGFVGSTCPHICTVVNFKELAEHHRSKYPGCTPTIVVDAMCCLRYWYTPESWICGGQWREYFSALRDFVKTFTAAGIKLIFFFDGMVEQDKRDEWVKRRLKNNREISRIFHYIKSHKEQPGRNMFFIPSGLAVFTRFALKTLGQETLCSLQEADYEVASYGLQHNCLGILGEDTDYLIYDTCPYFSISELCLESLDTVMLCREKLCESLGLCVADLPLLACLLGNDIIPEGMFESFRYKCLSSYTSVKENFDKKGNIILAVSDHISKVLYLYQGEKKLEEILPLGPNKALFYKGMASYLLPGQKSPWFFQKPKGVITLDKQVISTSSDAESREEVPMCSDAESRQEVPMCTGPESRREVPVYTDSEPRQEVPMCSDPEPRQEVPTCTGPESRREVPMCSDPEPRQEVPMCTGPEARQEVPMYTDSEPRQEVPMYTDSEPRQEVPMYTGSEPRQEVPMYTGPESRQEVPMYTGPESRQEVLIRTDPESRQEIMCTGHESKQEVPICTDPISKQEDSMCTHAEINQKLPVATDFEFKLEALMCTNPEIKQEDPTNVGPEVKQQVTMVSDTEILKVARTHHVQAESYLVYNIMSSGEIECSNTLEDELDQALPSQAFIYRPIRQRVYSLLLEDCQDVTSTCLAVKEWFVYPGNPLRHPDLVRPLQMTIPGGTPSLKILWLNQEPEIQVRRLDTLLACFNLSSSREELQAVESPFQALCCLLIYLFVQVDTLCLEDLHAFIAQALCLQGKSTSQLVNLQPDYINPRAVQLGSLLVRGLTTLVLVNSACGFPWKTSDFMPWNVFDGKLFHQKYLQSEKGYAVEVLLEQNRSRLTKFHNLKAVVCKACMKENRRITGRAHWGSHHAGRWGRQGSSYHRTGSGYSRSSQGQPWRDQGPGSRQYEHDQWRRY
A digest of the protocol: as §1

A further assay has as its target T4, F5H514|O95267|O95267-2 (UniProt O95267).
T4 sequence (whole entry): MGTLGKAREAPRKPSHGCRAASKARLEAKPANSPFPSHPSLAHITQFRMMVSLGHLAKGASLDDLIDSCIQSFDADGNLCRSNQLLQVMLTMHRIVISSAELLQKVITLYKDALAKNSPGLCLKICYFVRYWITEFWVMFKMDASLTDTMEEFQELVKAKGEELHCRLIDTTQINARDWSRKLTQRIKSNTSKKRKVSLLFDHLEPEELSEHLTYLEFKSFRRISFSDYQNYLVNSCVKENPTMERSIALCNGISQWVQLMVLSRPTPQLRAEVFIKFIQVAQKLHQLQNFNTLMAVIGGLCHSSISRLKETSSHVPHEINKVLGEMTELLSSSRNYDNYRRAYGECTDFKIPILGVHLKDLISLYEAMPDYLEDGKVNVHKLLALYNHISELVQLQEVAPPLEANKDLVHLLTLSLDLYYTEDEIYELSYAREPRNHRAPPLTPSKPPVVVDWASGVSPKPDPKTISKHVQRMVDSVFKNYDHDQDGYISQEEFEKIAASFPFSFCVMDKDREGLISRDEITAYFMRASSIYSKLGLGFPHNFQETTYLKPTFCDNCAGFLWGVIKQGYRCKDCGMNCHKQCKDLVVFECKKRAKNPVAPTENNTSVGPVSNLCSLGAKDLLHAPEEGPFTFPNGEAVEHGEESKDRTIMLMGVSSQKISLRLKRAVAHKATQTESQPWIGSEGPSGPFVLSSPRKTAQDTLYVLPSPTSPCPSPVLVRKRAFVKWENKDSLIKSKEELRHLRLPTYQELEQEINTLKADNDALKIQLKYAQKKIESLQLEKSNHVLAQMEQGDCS
A digest of the protocol:
as §1

Each structure is given as a SMILES string. ± gives the standard deviation of the averaged measurements. Targets with the largest changes are over-represented here; the source holds about 6,500 in all.

For `Nc1ncnc2c1ncn2[C@@H]1O[C@H](COP(=O)(O)OP(=O)(O)OP(=O)(O)O)[C@@H](O)[C@H]1O` [adenosine triphosphate], the NP40-soluble protein abundance is 1.07 ± 0.057 in the assay with A6NG45|Q13162 (concentration: 1mM); 1.01 ± 0.042 with A6NG45|Q13162 (concentration: 2mM); 0.975 ± 0.041 in the assay with A6NG45|Q13162 (concentration: 4mM); 0.953 ± 0.07 with A6NG45|Q13162 (concentration: 6mM); 1.03 ± 0.034 in the assay with A6NG45|Q13162 (concentration: 8mM); 0.992 ± 0.033 with A6NG45|Q13162 (concentration: 10mM). Besides, the NP40-soluble protein abundance in the assay with E7ET89|Q86UW9|Q86UW9-2 (concentration: 1mM) stood at 0.936 ± 0.2; with E7ET89|Q86UW9|Q86UW9-2 (concentration: 2mM), 1.09 ± 0.15; in the assay with E7ET89|Q86UW9|Q86UW9-2 (concentration: 4mM), 1.05 ± 0.11; with E7ET89|Q86UW9|Q86UW9-2 (concentration: 6mM) it was 1.04 ± 0.039; in the assay with E7ET89|Q86UW9|Q86UW9-2 (concentration: 8mM) it was 1.03 ± 0.086; with E7ET89|Q86UW9|Q86UW9-2 (concentration: 10mM) it was 1.04 ± 0.035. Also, the NP40-soluble protein abundance with F5GY05|A0A0D9SEJ5|Q96EK7 (concentration: 1mM) is 1.03 ± 0.013; with F5GY05|A0A0D9SEJ5|Q96EK7 (concentration: 2mM), 1.0493 ± 0.001; with F5GY05|A0A0D9SEJ5|Q96EK7 (concentration: 4mM), 1.07 ± 0.017; with F5GY05|A0A0D9SEJ5|Q96EK7 (concentration: 6mM) it was 1.06 ± 0.06; with F5GY05|A0A0D9SEJ5|Q96EK7 (concentration: 8mM), 1.07 ± 0.02; with F5GY05|A0A0D9SEJ5|Q96EK7 (concentration: 10mM) it was 1.08 ± 0.052. For the same compound, the NP40-soluble protein abundance with F5H514|O95267|O95267-2 (concentration: 1mM) came out at 1.04 ± 0.12; with F5H514|O95267|O95267-2 (concentration: 2mM), 1.09 ± 0.046; with F5H514|O95267|O95267-2 (concentration: 4mM), 1.19 ± 0.15; with F5H514|O95267|O95267-2 (concentration: 6mM), 1.21 ± 0.13; with F5H514|O95267|O95267-2 (concentration: 8mM), 1.14 ± 0.065; with F5H514|O95267|O95267-2 (concentration: 10mM), 1.24 ± 0.15.
